# Bioassay records as filed in PubChem.
# Sampled rows, rich in hits. Any-hit rate of the full collection: about 4.1%.
# F508del corr: CFTR F508del correction in bronchial cells. AID 720511. activity (quench increase), % at 7.58 µM. 0.36% of 350,000 active. CFBE cells, YFP halide quenching; stimulated with forskolin plus potentiator P3; % fluorescence drop versus neutral controls;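 active = mean added fluorescence quench of at least 8% versus neutral control, with both replicates also reaching 8%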;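 note: cells transiently co-express mutant CFTR-F508del with the halide-sensitive YFP; corrector assay measuring rescue of mutant channel to the surface after 24 h compound exposure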
# ALR H2O2 inh: inhibitors of human sulfhydryl oxidase ALR | P55789 | purified ALR, DTT oxidation, H2O2 HRP-luminol luminescence | inhibition, % (concentration not given with the values) | 3.8% of 290,000 active | AID 485317;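 active = mean replicate inhibition above about 79%, with every replicate also reaching it, limit read from the data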
# Target sequence (P55789 whole entry, looked up): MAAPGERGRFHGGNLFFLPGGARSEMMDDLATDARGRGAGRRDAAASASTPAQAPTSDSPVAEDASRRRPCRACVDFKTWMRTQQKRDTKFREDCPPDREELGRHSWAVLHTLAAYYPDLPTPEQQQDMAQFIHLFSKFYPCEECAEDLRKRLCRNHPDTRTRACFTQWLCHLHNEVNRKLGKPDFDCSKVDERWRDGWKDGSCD
# NSD2 inh: NSD2 (human) methyltransferase inhibition | O96028 | NSD2 peptide methylation, AlphaScreen, 120 min | inhibition, % at 12.5 µM | 0.54% of 310,000 active; in the data active = inhibition above about 50%
# PglD DTNB: inhibitors of Campylobacter jejuni PglD acetyltransferase | purified PglD enzyme, DTNB colorimetric CoA detection | inhibition, % at 12.5 µM | 0.098% of 360,000 active; in the data active = inhibition above about 16%, passing the limit was not always enough
# HIV Env fusion: inhibitors of HIV Env-mediated cell fusion. HeLa-JRFL Env/CEM21 cell fusion, luciferase. inhibition, % at 12.3 µM. 1.1% of 360,000 active. AID 651610;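 active = mean replicate inhibition score of at least 50 and every replicate individually at or above 50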
# Casp6 inh: inhibitors of human caspase-6; purified caspase-6, Z-VEID-R110 cleavage fluorescence; P55212; 0.53% of 350,000 active; inhibition, % at 12.5 µM;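 active = mean inhibition across replicates at least about 35%, with every replicate also reaching that limit, limit read from the data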
# Target sequence (P55212 24-179 limits assumed): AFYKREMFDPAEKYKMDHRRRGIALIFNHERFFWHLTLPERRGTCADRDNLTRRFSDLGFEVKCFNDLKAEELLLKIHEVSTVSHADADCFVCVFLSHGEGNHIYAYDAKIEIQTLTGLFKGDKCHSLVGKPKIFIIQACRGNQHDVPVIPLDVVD
# Target sequence (P55212 194-293 limits assumed): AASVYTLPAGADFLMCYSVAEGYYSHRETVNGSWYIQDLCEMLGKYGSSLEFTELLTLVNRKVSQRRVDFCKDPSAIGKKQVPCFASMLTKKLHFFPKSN
# A number is an active result; . = inactive; / = no result shown; [ ] = dose if it differs, or a comment.
SMILES,F508del corr,ALR H2O2 inh,NSD2 inh,PglD DTNB,HIV Env fusion,Casp6 inh
Cn1c(SCc2ccc(C#N)cc2)nnc1-c1ccncc1,.,.,.,.,.,.
CO[C@H](CN(C)S(=O)(=O)c1cccc(Cl)c1)[C@H](C)CN([C@@H](C)CO)S(=O)(=O)c1cccc(Cl)c1,.,/,/,.,/,.
CCn1cc(CNC(=S)Nc2cccc3ccccc23)cn1,.,/,.,/,.,53
COc1cccc(Nc2c(F)c(F)c(F)c(F)c2C(=O)O)c1,/,99.5,.,.,/,/
O=C(c1c[nH]c2ccccc12)N1CCOCC1,.,.,.,.,.,.
Cc1cccc2nc(-c3cccnc3)c(Nc3ccccc3)n12,.,97,.,.,.,.
O=C(NCc1ccc2c(c1)OCO2)[C@@H]1[C@@H](CO)[C@@H]2Cn3c(cccc3=O)[C@H]1N2Cc1ccncc1,.,/,/,.,/,.
CCn1cnc2cc(NCc3ccncc3)ccc21,/,82,.,.,.,/
CC(C)NC(=O)NCC[C@H]1CC[C@@H](NC(=O)Nc2ccccc2)[C@@H](CO)O1,.,/,/,.,.,.
CC(C)CC#Cc1cnc2c(c1)C(=O)N([C@@H](C)CO)C[C@@H](C)[C@@H](CN(C)Cc1ccc3c(c1)OCO3)O2,.,/,/,.,.,.
C[C@@H]1CCCCO[C@@H](CN(C)C(=O)Nc2cccc3ccccc23)[C@H](C)CN([C@H](C)CO)C(=O)c2cc(NC(=O)Nc3ccc(C(F)(F)F)cc3)ccc2O1,.,/,/,.,.,.
CN1CCN(C(=O)c2ccc3c(c2)N(Cc2ccccc2)CCS3)CC1,/,98,/,.,/,/
COc1cccc(C(=O)Nc2ccc3c(c2)OC[C@H](C)NC[C@@H](C)[C@@H](OC)CN(C)C3=O)c1,.,/,/,.,.,.
C[C@@H]1CCCCO[C@H](CN(C)S(=O)(=O)c2ccc(Cl)cc2)[C@H](C)CN([C@H](C)CO)C(=O)c2cc(NC(=O)CCC(F)(F)F)ccc2O1,.,/,/,.,.,.
COc1ccc(C(=O)/C=C/Nc2ccc(S(=O)(=O)Nc3onc(C)c3C)cc2)cc1,/,97,.,/,.,/
CC(C)NC(=O)N[C@H]1CC[C@@H](CCNC(=O)C2CCCC2)O[C@H]1CO,.,/,/,/,.,.
C=C[C@@H](C)[C@@H](OC(=O)Nc1ccc(OC)cc1)c1ccc(OCCO)cc1,.,/,/,.,.,.
CC(C)N=Cc1c(O)[nH]c2ccccc12,/,98.8,.,.,.,/
Cc1cc(C)c(C(=O)CSc2nnc(C)c(=O)[nH]2)cc1C,.,94.6,.,/,.,.
CC(=O)Nc1ccc(S(=O)(=O)Nc2cccc(-n3cnnn3)c2)cc1,.,.,.,/,.,.
COc1ccc(/C=N/NC(=O)CCN2CCN(c3ccccc3)CC2)c(OC)c1OC,/,.,.,.,/,/
CO[C@H]1CN(C)C(=O)c2ccc(NC(=O)C3CCOCC3)cc2OC[C@H](C)N(Cc2nccs2)C[C@H]1C,.,/,/,.,.,.
COc1ccc(S(=O)(=O)Nc2ccc3c(c2)CC(=O)N([C@H](C)CO)C[C@H](C)[C@H](CN(C)S(=O)(=O)c2ccccc2)O3)cc1,.,/,/,.,84[16.7 µM],/
Cc1c(O)cc2c(c1O)C(=O)CC(c1ccc(O)cc1)O2 (stereo unspecified),.,.,/,.,/,46
COCC(=O)N(C)C[C@@H]1Oc2cc(C#Cc3cccnc3)ccc2S(=O)(=O)N([C@@H](C)CO)C[C@H]1C,.,/,/,.,.,.
SMILES,F508del corr,ALR H2O2 inh,NSD2 inh,PglD DTNB,HIV Env fusion,Casp6 inh
CC(=O)Nc1ccc(S(=O)(=O)Nc2nc3ccccc3nc2Nc2ccc(O)c(C(=O)O)c2)cc1,.,98.8,.,.,.,.
COCCNC(=O)C[C@H]1C[C@H]2c3cc(NS(=O)(=O)c4ccccc4)ccc3O[C@H]2[C@@H](CO)O1,.,/,/,.,.,.
CC(C)(C)NC(=O)N1c2ccccc2Sc2ccccc21,/,82,.,/,.,.
O=C(NC1CC1)c1ccc(CSCc2cccc(F)c2)o1,.,99,/,.,.,.
C[C@@H]1CN([C@@H](C)CO)C(=O)c2cc(NS(=O)(=O)c3cccs3)ccc2O[C@@H](C)CCCCO[C@@H]1CN(C)C(=O)Nc1ccc(F)cc1,.,/,/,/,/,/
CO[C@@H]1CN(C)C(=O)c2cc(NC(=O)CC(F)(F)F)ccc2OC[C@@H](C)N(S(=O)(=O)c2cn(C)cn2)C[C@H]1C,.,/,/,.,/,.
CC(C)NC(=S)NN(c1ccccc1)c1ccccc1,/,99.4,.,.,.,/
Nc1cc(=O)[nH]c(SCCSc2ccccc2)n1,.,.,.,.,58,.
CCS(=O)(=O)N1CCC2(CC1)CN(C(=O)c1ccc(F)cc1)[C@@H](CO)c1[nH]c3cc(OC)ccc3c12,.,/,/,/,/,.
Cc1ccccc1Nc1nc(CSc2nnnn2-c2ccccc2)cs1,/,97.7,.,.,/,/
C[C@@H]1CN([C@@H](C)CO)C(=O)c2cc(C#CCc3ccccc3)cnc2O[C@H]1CN(C)C(=O)C1CCCCC1,.,/,/,.,.,.
Cc1cc2c(NC(=O)Nc3ccc(F)cc3)cccc2nn1,.,.,.,.,.,68
C[C@@H]1CN([C@H](C)CO)C(=O)c2cccc(NS(=O)(=O)c3ccc(F)cc3)c2O[C@H]1CN(C)S(=O)(=O)c1cn(C)cn1,.,/,/,.,.,.
CCN(CC)c1ccc(NC(=O)c2cnn(CC)c2)cc1,/,99,.,/,/,/
CC1CCc2nc(/C(C#N)=C/c3ccncc3)sc2C1 (stereo unspecified),.,98,.,/,.,.
CC(C)(C)Nc1c(-c2ccc(O)cc2)nc2ccc(Cl)cn12,.,.,.,.,.,.
FC(F)(F)c1ccc(Cl)c(-n2c(-c3ccco3)n[nH]c2=S)c1,.,.,.,.,.,.
O=C(CSc1nnc(CNC(=O)c2cccs2)o1)Nc1cccc(F)c1,.,99,.,.,.,.
Cc1ccc2sc(N(CCCN(C)C)C(=O)CCS(=O)(=O)c3ccccc3)nc2c1C,.,98.2,.,.,.,.
COc1ccc(-c2csc(NC(=O)CSc3nc(C)nc4sc(C(=O)O)c(C)c34)n2)cc1,.,99.0,/,.,.,.
CC(=O)C1=C(O)C(=O)N(c2ccc(O)cc2)C1c1cccc([N+](=O)[O-])c1 (stereo unspecified),.,83.1,.,.,.,.
Cc1noc2ncnc(Sc3ccc(Br)cc3)c12,.,99,.,.,.,.
